Screening data as filed in PubChem BioAssay.
Yeast superoxide – reduction of superoxide in aged yeast, primary screen, HTS. AID 2690, 2010. hit rate 0.18% among 330,000. S. cerevisiae aged cells, superoxide DHE fluorescence; hits give low values. superoxide response (% of plate mean), % at 10 µM;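 active = superoxide response under a set limit, about three screen SD below normal, cut at about 65% in these data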;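 also: yeast aged for seven days with compound at 30 °C before DHE staining; 100% = average MFI of all compound-treated wells on the plate with controls excluded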
NALP1 yeast inh – NALP1 inflammasome inhibitors in reconstituted yeast, colorimetric, S. cerevisiae, triplicate retest; S. cerevisiae NALP1/ASC/caspase-1 growth, X-gal OD620, 72 h; inhibition, % at 10 µM; hit rate 0.61% among 280,000; AID 2071, 2009; in the data active = inhibition mostly above about 24%, no sharp cut-off; inactive = mostly below about 32%
UBC13 polyUb – UBC13 polyubiquitin chain formation inhibitors, primary screen, biochemical, TR-FRET, uHTS; AID 485273, 2010; Ubiquitin-conjugating enzyme E2 N (Homo sapiens), P61088; hit rate 0.47% among 330,000; inhibition, % at 20 µM; in the data active = inhibition above about 45%, passing the limit was not always enough; inconclusive = no clear call, values can overlap the other calls
Target sequence (P61088 whole entry, looked up): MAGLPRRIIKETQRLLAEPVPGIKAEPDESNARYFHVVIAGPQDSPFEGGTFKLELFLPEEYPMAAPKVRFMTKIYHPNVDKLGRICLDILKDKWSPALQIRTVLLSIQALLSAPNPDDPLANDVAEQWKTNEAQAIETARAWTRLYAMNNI
NR3A LBD binder – binders of NR3A ligand-binding domain, primary screen, biophysical, differential scanning fluorimetry, uHTS | NR3A LBD differential scanning fluorimetry, Tm shift; 0% = protein alone, 100% = glycine-bound protein | Tm shift relative to glycine control, % at 25 µM | hit rate 2.5% among 340,000;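 active = melting temperature shift of at least 10% of the positive control shift, at one fixed dose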
dFosB act – activators of delta FosB homodimer, primary screen, biochemical, fluorescence polarization, TAMRA-CDK5 oligo, single point; Protein FosB (Mus musculus), P13346; purified delta FosB; percent of positive-control signal above neutral wells; activation, % at 25 µM; hit rate 0.99% among 340,000; AID 493131, 2011;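 active = mean activation above about 17%, with every replicate also reaching it, limit read from the data, passing the limit was not always enough; inconclusive = only one of the two conditions met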
Target sequence (P13346 whole entry, looked up): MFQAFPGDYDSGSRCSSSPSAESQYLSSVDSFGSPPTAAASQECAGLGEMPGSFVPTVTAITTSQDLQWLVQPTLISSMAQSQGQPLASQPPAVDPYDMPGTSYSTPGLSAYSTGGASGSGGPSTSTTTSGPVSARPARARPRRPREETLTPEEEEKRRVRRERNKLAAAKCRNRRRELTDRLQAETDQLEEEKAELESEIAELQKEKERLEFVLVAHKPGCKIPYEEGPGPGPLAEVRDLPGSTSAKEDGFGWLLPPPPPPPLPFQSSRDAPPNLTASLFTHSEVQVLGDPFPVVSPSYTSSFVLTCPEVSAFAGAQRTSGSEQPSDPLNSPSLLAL
* hit, by the source's call; ? = inconclusive; . = not tested or not shown. A selection: hits, their analogues and other compounds. The true share with any hit is near 4.3%.

SMILES	Yeast superoxide	NALP1 yeast inh	UBC13 polyUb	NR3A LBD binder	dFosB act
O=S(=O)(c1ccc(SCCOc2ccc(F)cc2)nc1)N1CCCC1	105.8	.	8.9	14.1*	-3.9
CCSc1nnc(-c2ccc(S(=O)(=O)N3CCCC3)cc2)n1C	89.9	-9.8	-11.1	0.9	-1.6
CC(=O)Nc1ccc2c(c1)CCc1ccccc1-2	85.5	27.2	-5.1	10.1*	-8.5
Cc1ccc(-n2nc(C)c3c(C)c(CCC(=O)O)c(C)nc32)cc1	107.6	3.8	10.9	-0.7	3.2
N#CCCn1cc(C(=O)Nc2ccccc2Br)c(-c2cc3ccccc3o2)n1	100.3	35.9	4.9	-9.4	15.9
COC(=O)c1ccc(N=Cc2c(C(F)(F)F)[nH][nH]c2=O)cc1	96.6	27.3*	-0.6	-4.0	-4.0
CCCCn1c(N)c(N(CC(C)C)C(=O)CSc2nnc(-c3ccc(Cl)cc3)o2)c(=O)[nH]c1=O	99.6	.	-3.5	10.1*	3.4
COc1ccccc1C(=O)NC(=O)COC(=O)Cc1n[nH]c(=O)c2ccccc12	74.5	.	-0.1	-1.9	2.2
Cc1nc(NC(=O)c2cccc(-c3cc4ccccc4oc3=O)c2)ccc1Br	92.2	35.2	20.3	3.7	168.1*
CCCCOC(=O)c1ccc(NC(=O)Nc2ccc(OC)c(OC)c2)cc1	102.5	-4.9	3.4	19.0*	3.1
CC(C)C(=O)Nc1ccc(C(=O)NN2C(=O)c3ccccc3C2=O)cc1	92.5	27.6	6.2	13.0*	2.2
O=C(O)c1ccc(-c2noc(-c3cccc(C(F)(F)F)c3)n2)cc1	107.4	.	-10.5	12.8*	0.4
CN(C)S(=O)(=O)c1ccc(NC(=O)CCNC(=O)c2ccco2)cc1	115.4	13.1	4.4	-2.4	3.1
COc1ccc(C(=O)C[n+]2ccc(-c3nnc4n3CCC4)cc2)cc1	100.0	27.6	-3.9	5.6	9.5
CCOC(=O)C(=O)NNc1ccc(Cl)cc1	113.4	50.2*	-4.5	-1.5	6.0
CCCN1CCN(CCCNC(=O)c2cc3c(=O)[nH]c4ccccc4c3s2)CC1	109.2	24.9*	26.1	-1.2	-50.4
Cc1ccc2cc(C(c3nnnn3C(C)(C)C)N3CCCCCC3)c(=O)[nH]c2c1 (stereo unspecified)	95.4	13.3	-4.4	11.0*	7.8
O=C1C2(CCCC13COC(c1ccc(O)cc1)OC3)COC(c1ccc(O)cc1)OC2 (stereo unspecified)	96.5	12.9	2.2	26.0*	.
CCCOc1ccc(C(=O)NNC(=S)NC(=O)c2cc(-c3ccccc3)nc3ccccc23)cc1	104.1	4.6	-27.4	18.4*	-16.2
NS(=O)(=O)c1ccc(CCNC(=O)Cc2ccc(Cl)cc2)cc1	95.9	6.0	-4.6	0.7	3.5
O=C(NC(Cc1c[nH]c2ccccc12)C(=O)N/N=C/c1ccc(Cl)cc1)c1cccs1 (stereo unspecified)	99.1	5.0	-14.5	19.5*	-12.1
Cc1ccc(N2C(=O)C3C4C=CC(CNC(=S)Nc5cccc(Cl)c5)(O4)C3C2=O)cc1 (stereo unspecified)	78.6	26.8	-13.4	20.3*	0.2
COc1ccc(Nc2nc(C)c3ccccc3n2)cc1	92.0	12.1	9.8	37.9*	0.2
O=C(COC(=O)c1ccccc1Br)Nc1ccc2[nH]c(=O)[nH]c2c1	111.0	.	3.1	5.3	-3.2
CCOc1ncccc1C(=O)OCC(=O)Nc1cc(C(C)(C)C)ccc1OC	101.8	.	18.0	-1.0	-4.8
SMILES	Yeast superoxide	NALP1 yeast inh	UBC13 polyUb	NR3A LBD binder	dFosB act
COc1ccc(NC(=O)Nc2ccc3c(c2)C(=O)N([C@H](C)CO)C[C@H](C)[C@@H](CN(C)S(=O)(=O)c2ccc(OC)cc2)O3)cc1	83.3	.	-12.2	5.8	7.5
O=C(Nc1ccccc1)Nc1nc(-c2ccc(F)c(F)c2)cs1	114.5	2.4	-4.3	27.9*	13.1
N#Cc1c(N)nc(SCC(=O)C23CC4CC(CC(C4)C2)C3)c(C#N)c1-c1ccc(Cl)cc1	107.9	18.6	6.8	0.5	2.8
CC(=O)N1CCOc2ccc(S(=O)(=O)N3CCC(C(=O)Nc4cc(C)cc(C)c4)CC3)cc21	80.4	17.4	9.2	-2.8	-9.3
C=CCC[C@@H](Cc1ccc(F)cc1)C(=O)OC[C@H](Cc1c[nH]c2ccccc12)NC(=O)[C@@H](CC=C)CC(=O)N[C@H](CO)Cc1ccccc1	135.7	.	-7.7	14.5*	0.9
COc1ccc(Cl)cc1NC(=O)c1cc(-c2ccc(C)cc2O)n[nH]1	102.7	9.3	-3.0	12.2*	12.2
Cc1ccc(/C=N/NC(=O)c2nnn(-c3nonc3N)c2C(C)C)s1	92.3	3.3	-9.0	11.1*	-5.8
CCN(CC)CCN1C(=O)/C(=C\c2ccc(Cl)c([N+](=O)[O-])c2)SC1=Nc1ccc(OC)cc1	104.0	43.6*	13.2	-2.2	?
COc1ccccc1CNC(=O)COC(=O)c1ccc2c(=O)n3c(nc2c1)CCCCC3	99.5	.	14.4	-1.8	-9.9
Cc1cc(NN)nc2ccc(Cl)cc12	87.8	-16.9	0.8	12.2*	-4.0
CN(Cc1ccccc1F)C(=O)c1cccc(NC(=O)CC2SC(N3CCCCC3)=NC2=O)c1 (stereo unspecified)	.	.	.	-0.9	-12.5
OC(CNCCC(c1ccccc1)c1ccccc1)COc1ccccc1 (stereo unspecified)	101.4	33.4*	18.7	-0.4	5.0
O=c1cc(-c2ccc(O)c(O)c2)oc2c1ccc1ccccc12	85.9	.	-24.1	6.2	?
Cc1cccc(NC(=O)c2cc(-c3cc(Cl)ccc3O)n[nH]2)c1	98.9	20.7	4.9	36.0*	5.9
Clc1ccc(Nc2nc(-c3cccnc3)cs2)cc1	98.7	-10.6	3.4	13.0*	-2.3
Cc1ccc(NC(=O)c2ccccc2OCC(=O)Nc2ccccc2F)cc1S(=O)(=O)N(C)C	120.1	.	-7.6	3.1	-12.0
Cc1ccc(S(=O)(=O)NCCC(=O)N2CCN(c3ccccc3)CC2)cc1C	89.5	.	5.4	-1.0	-15.0
CN(C)CCCN(C(=O)CCc1ccccc1)c1nc2ccc(Cl)cc2s1	109.3	64.4*	35.6	0.7	-138.7
CCOC(=O)/C(C#N)=C1\Nc2ccccc2N=C1N(CC(C)C)CC(C)C	94.3	14.7	-2.4	-0.7	-9.5
CSc1ccc(/C=N/NC(=O)CN2CCN(Cc3ccccc3)CC2)cc1	106.3	29.5	7.1	1.0	0.6
CC(C)(C)c1cc(-c2csc(Nc3ccccc3)[n+]2Cc2ccc(C(=O)O)cc2)cc(C(C)(C)C)c1O	95.8	-18.6	-9.8	-0.9	-19.9
Cc1c(C(=O)NC2CCC(C)CC2)oc2ccccc12 (stereo unspecified)	96.0	8.7	-3.3	-1.7	0.7
COc1cc(/C=C(\C#N)c2nc3ccccc3[nH]2)cc(Br)c1OCc1ccccc1	95.2	21.1	-18.8	17.5*	0.2
CN1CCN(S(=O)(=O)Cc2ccc(Cl)cc2)CC1	96.6	-4.1	-0.7	2.9	7.5
CC1CC(C)CN(C(=O)COC(=O)/C=C/c2cccc([N+](=O)[O-])c2)C1 (stereo unspecified)	.	.	-5.2	-2.2	-10.0
COc1ccc(C2c3ccc(O)cc3Oc3ncn(Cc4ccco4)c(=N)c32)cc1OC (stereo unspecified)	79.1	-11.8	-3.4	0.3	2.2
O=C(N/N=C/c1ccc(C(=O)O)cc1)C(=O)N1CCCCCC1	97.6	12.8	-3.8	0.1	4.0
O=C(CSc1nnc(NC(=O)c2ccco2)s1)Nc1ccc2c(c1)OCCO2	85.0	10.2	-15.5	-0.1	65.7*
